# Laboratory results reported in PubChem BioAssay (NCATS).
# Records with an inconclusive call do not appear. Where a call stands in place of a potency, no number is given. Active and inactive are the calls of the source. Calls follow the shape of the dose curve; as a rule, active = well fitted activation curve with a large enough effect; inconclusive = small, poorly fitted or top-dose-only effect; inactive = flat fitted curve, though single readings scatter. Where a SMILES comes first, the peptide text is derived from it. [ ]: non-standard residue; d: D form.
# Assay: Primary redox qHTS assay for identification of artifact compounds. (AID 1845223)
# Details: Amplex Red/HRP redox cycling with DTT, fluorescence; series mostly up to 53.8 µM
# Method in brief: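 Amplex Red (25 uM) and HRP (250 mU/mL) in HBSS, with compounds for 15 min, then 250 uM DTT for 30 min, room temperature, dark. Fluorescence 525/598 nm read; normalized to DMSO and 10 uM DA3003; Hill fit.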
row,SMILES,Potency
1,CC(=O)N[C@H](Cc1ccc(O)cc1)C(=O)N[C@H](CCCN=C(N)N)C(=O)N[C@H](Cc1ccccc1)C(N)=O (Ac-[dY]-[dR]-[dF]-NH2),inactive
2,COc1ccc(C(O[C@@H]2O[C@H](CO)[C@@H](O)[C@H](O)[C@H]2O)C(CO)Oc2ccc(/C=C/CO)cc2OC)cc1O (stereo partly specified),inactive
3,O=C(/C=C/c1ccc(O)cc1)OCC1=CC2OC(=O)C3=CO[C@@H](O[C@@H]4O[C@H](CO)[C@@H](O)[C@H](O)[C@H]4O)[C@H]1[C@@H]32 (stereo partly specified),inactive
4,CC(=O)OCC(=O)O[C@@H]1[C@H]2[C@@H](OC(=O)c3ccccc3)[C@@H](C)C[C@]2(O)[C@H](OC(C)=O)C2(C)[C@H]3CC(C)(C)C(=O)[C@@H]3CC1(OC(C)=O)[C@@H]2OC(C)=O (stereo partly specified),inactive
5,O=C(O)CCc1cccc(O[C@@H]2O[C@H](CO)[C@@H](O)[C@H](O)[C@H]2O)c1O,inactive
6,C=CC(C)(O)CO[C@@H]1O[C@H](CO)[C@@H](O)[C@H](O)[C@H]1O (stereo partly specified),inactive
7,CC(C)[C@H]1CCC(CO)=C[C@@H]1/C=C(\CO)C(=O)O,inactive
8,COC(=O)C12C(=O)C(C)=C(O)C1(C)C(C)=CC1C34CCC(OC3=O)C(C)(C)C4CCC12C (stereo unspecified),inactive
9,CCCCNC(=O)[C@@H]1Cc2ccccc2N1C(=O)[C@@H](N)CC,inactive
10,CC1(C)CCC(C)(C)c2cc3c(cc21)Sc1ccccc1N=C3c1ccc(C(=O)O)cc1,inactive
11,CC1CCC2(C(=O)OC3OC(CO)C(O)C(O)C3O)CCC3(C(=O)O)C(=CCC4C5(C)CCC(OC6OC(C)C(O)C(O)C6O)C(C)(C)C5CCC43C)C2C1C (stereo unspecified),inactive
